Data on 26 targets can be found in the supplement of paper PMC10849652.

The full data set covers some 8,800 targets. This sample favours those with a hit. About 0.5% of all pairs of compound and target were hits. A number with no mark means an inactive call.

Common to all, as to experiment: log2 fold change, soluble protein after heating vs DMSO (PISA); higher = thermal stabilisation; K562 lysate, 10 uM; active = over 0.2 and 3.5 SD of the protein, either way, in both replicates (recomputed)
Compound in assay [1]: C1=CC=C(C=C1)[C@H](COC2=CC3=C(C=C2)NC(=O)N3)NC(=O)C4=CC=CN(C4=O)CC5=CC(=C(C=C5)F)F
In a few lines: (§1)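 Thermal stability, expressed as log-two fold change relative to solvent controls, is given from duplicates. Crude K562 extract in PBS pH 7.4 with 1 mM MgCl2, at 1 mg/mL protein, was treated with 10 μM compound for 30 min and heated in aliquots for 3 min across 48°C-58°C. After pooling, adjustment to 0.5% NP-40 at 4°C and centrifugation at 21,000xg for 90 min, supernatant protein was measured by TMTpro 16plex LC-MS/MS with channel sums equalised.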

Compound in assay [2]: CC1=C(SC2=C1C(=N[C@H](C3=NN=C(N32)C)CC(=O)N)C4=CC=C(C=C4)Cl)C
In a few lines: as §1

Compound in assay [3]: CC1=C2C(=CC=C1)N=C(N(C2=O)C3=CC=CC=C3C)CN4C=NC5=C(N=CN=C54)N
In a few lines:
as §1

Compound in assay [4]: Cc1sc2c(c1C)C(c1ccc(Cl)cc1)=N[C@@H](CC(=O)OC(C)(C)C)c1nnc(C)n1-2
In a few lines: as §1

Compound in assay [5]: c1ccc([C@@H]2C[C@H]2NC2CCNCC2)cc1
The procedure, abridged: as §1

Chain of UniProt P51159 (P51159 whole entry, looked up): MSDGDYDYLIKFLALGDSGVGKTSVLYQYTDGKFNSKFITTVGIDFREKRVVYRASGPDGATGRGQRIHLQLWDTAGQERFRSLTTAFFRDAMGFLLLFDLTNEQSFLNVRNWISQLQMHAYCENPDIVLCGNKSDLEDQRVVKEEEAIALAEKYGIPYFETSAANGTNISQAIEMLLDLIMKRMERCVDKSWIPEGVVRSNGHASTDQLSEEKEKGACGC
Chain of UniProt Q86VV8 (Q86VV8 whole entry, looked up): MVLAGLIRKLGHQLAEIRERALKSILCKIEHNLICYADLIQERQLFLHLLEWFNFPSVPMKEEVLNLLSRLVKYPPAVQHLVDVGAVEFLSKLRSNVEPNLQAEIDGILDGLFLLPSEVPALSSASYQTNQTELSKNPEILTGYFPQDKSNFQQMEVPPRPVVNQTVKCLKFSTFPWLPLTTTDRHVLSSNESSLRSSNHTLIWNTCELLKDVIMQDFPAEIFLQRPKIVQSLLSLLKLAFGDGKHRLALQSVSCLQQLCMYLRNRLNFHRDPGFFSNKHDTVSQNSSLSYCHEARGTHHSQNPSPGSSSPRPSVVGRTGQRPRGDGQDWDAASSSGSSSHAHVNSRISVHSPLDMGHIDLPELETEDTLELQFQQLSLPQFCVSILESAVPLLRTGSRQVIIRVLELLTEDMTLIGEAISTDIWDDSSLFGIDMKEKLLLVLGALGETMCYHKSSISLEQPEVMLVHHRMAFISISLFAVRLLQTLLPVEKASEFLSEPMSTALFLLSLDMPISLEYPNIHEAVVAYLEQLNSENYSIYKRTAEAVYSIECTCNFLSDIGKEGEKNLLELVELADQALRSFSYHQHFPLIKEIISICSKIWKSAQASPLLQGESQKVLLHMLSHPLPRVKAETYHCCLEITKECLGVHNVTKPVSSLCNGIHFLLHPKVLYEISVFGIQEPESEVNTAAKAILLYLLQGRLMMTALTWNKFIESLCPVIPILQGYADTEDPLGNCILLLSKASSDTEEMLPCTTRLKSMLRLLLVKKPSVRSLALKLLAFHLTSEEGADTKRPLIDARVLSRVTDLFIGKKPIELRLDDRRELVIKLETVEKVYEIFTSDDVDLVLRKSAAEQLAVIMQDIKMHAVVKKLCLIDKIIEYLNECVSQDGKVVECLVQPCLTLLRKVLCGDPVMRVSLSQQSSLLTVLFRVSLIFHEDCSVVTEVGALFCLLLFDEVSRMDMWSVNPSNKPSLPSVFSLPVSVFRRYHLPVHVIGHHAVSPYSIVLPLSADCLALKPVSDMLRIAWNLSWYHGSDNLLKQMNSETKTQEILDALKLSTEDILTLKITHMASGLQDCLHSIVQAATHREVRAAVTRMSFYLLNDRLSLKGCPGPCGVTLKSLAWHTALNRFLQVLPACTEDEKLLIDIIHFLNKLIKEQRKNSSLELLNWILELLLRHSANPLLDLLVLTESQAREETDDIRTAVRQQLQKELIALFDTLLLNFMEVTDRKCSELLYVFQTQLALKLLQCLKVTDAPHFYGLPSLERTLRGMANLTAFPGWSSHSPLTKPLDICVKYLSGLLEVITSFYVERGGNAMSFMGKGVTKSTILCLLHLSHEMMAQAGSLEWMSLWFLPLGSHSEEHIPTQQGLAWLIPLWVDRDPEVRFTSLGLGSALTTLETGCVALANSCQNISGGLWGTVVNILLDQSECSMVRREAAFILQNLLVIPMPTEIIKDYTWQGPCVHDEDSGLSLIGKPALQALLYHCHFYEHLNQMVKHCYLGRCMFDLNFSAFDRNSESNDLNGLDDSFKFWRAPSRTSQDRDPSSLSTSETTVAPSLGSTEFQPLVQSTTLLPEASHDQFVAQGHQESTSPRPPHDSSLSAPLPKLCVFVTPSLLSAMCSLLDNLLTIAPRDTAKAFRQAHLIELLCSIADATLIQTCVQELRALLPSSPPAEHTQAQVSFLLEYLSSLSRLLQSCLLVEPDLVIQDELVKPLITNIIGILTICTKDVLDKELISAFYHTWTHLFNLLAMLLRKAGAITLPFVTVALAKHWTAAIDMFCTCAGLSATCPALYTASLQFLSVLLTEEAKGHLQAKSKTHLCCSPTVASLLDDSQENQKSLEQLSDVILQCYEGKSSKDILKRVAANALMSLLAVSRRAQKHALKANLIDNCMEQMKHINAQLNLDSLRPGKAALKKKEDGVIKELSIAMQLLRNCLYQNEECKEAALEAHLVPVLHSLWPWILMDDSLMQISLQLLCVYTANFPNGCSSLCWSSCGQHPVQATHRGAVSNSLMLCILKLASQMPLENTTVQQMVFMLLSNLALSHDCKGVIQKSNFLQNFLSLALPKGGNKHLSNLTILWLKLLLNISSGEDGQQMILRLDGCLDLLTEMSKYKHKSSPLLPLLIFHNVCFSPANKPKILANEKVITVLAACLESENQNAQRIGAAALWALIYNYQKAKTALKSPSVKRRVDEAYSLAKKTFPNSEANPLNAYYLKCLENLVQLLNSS
Chain of UniProt Q7L523 (Q7L523 whole entry, looked up): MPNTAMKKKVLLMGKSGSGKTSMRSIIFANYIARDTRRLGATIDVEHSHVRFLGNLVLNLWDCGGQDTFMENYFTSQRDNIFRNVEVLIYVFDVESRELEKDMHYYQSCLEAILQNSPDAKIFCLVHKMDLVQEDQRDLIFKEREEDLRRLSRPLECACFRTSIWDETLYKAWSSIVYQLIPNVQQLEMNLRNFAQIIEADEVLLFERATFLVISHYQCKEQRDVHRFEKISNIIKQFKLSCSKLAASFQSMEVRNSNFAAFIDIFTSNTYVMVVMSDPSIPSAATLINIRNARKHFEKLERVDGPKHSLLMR
Chain of UniProt Q9GZR2 (Q9GZR2 whole entry, looked up): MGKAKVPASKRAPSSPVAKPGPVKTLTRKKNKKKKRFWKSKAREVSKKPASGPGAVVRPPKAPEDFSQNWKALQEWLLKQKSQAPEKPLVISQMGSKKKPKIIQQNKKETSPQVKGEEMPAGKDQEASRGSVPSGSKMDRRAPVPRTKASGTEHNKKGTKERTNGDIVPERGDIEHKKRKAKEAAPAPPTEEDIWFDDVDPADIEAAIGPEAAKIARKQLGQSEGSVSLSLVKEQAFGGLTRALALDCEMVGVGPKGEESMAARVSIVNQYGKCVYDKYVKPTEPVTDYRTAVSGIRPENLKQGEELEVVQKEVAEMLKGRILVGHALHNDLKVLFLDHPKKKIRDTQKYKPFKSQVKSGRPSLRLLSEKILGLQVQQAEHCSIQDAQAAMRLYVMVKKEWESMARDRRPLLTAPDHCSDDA
Chain of UniProt P40938 (P40938 whole entry, looked up): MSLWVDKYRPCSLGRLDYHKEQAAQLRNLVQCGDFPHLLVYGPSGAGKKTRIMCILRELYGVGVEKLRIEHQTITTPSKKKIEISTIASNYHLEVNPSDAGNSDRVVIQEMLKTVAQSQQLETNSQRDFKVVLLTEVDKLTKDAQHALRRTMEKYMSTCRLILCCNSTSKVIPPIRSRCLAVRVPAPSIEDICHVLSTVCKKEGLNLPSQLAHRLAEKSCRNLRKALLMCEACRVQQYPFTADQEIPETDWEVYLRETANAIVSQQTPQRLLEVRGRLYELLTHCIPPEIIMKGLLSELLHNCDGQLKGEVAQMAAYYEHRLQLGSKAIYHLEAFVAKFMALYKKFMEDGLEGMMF
Chain of UniProt P47736 (P47736 whole entry, looked up): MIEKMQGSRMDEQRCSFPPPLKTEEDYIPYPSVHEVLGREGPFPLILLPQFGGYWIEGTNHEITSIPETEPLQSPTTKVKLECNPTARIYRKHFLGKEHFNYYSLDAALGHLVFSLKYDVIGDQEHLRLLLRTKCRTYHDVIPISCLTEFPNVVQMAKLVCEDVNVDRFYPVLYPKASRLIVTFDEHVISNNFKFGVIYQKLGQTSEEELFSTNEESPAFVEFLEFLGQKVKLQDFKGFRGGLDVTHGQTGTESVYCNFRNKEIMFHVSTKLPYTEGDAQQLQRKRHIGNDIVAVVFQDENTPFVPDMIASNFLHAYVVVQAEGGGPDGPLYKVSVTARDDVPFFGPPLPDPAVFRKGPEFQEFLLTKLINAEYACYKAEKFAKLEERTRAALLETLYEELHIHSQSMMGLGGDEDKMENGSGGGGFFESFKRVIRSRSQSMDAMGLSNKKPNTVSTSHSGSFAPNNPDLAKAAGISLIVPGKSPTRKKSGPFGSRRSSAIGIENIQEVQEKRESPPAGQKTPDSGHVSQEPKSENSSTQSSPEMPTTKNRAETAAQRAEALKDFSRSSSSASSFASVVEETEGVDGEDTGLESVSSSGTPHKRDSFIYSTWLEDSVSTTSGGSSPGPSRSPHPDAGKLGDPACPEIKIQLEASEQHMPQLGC
Chain of UniProt Q9Y6B6 (Q9Y6B6 whole entry, looked up): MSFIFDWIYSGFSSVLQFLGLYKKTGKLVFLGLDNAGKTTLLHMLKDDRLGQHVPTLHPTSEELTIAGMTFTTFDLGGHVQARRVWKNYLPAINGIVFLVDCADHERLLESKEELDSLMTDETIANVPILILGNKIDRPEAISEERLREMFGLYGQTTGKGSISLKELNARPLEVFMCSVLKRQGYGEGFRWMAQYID
Chain of UniProt Q8NC42 (Q8NC42 whole entry, looked up): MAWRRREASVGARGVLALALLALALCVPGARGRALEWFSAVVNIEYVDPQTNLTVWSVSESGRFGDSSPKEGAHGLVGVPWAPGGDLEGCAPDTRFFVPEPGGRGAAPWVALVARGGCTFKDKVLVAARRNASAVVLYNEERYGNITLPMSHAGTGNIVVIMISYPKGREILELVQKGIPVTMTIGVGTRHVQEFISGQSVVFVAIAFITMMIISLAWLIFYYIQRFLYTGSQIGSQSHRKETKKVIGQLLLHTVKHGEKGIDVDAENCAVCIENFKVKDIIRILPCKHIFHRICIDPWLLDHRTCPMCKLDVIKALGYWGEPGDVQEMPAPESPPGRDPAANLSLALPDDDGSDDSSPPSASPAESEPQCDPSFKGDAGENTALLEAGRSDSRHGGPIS
Chain of UniProt Q9H0U4 (Q9H0U4 whole entry, looked up): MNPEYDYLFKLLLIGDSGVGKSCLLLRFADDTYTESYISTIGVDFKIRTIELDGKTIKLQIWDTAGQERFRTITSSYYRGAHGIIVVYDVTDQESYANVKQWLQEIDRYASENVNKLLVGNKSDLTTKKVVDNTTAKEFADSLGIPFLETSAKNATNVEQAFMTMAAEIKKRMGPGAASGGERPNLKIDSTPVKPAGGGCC

Consider RFC3 (UniProt P40938), for which the log2 fold change is -0.032 in assay [1]; 0.003 in assay [2]; 0.026 in assay [3]; 0.055 in assay [4]; 0.024 in assay [5].
Consider RECQL5 (UniProt O94762), for which the log2 fold change in assay [1] was -0.081; in assay [2], 0.014; in assay [3], 0.011; in assay [4], -0.174; in assay [5], 0.064.
Take SELENOK (UniProt Q9Y6D0): the log2 fold change in assay [1] is 0.061; in assay [2], -0.074; in assay [3], -0.05; in assay [4], -0.181; in assay [5], -0.311.
The matching figures for REXO4 (UniProt Q9GZR2): 0.009, -0.003, 0.029, 0.051 and 0.138.
For SEC16A isoform 5 (UniProt O15027), in that order: -0.013, -0.005, 0.067, 0.036 and 0.011.
The matching figures for RRAGA (UniProt Q7L523): 0.024, -0.039, 0.01, -0.045 and -0.036.
As for RAP1GAP isoform 4 (UniProt P47736), the log2 fold change in assay [1] is 0.019; in assay [2], -0.012; in assay [3] it was -0.019; in assay [4], -0.009; in assay [5], 0.007.
For RNF149 (UniProt Q8NC42), the log2 fold change is -0.015 in assay [1]; 0.022 in assay [2]; -0.138 in assay [3]; -0.081 in assay [4]; 0 in assay [5].
As for REEP5 (UniProt Q00765), the log2 fold change was 0.007 in assay [1]; 0.009 in assay [2]; 0.028 in assay [3]; 0.022 in assay [4]; -0.092 in assay [5].
For RRM1 (UniProt P23921), in that order: 0.014, 0.028, 0.042, 0.028 and 0.004.
The matching figures for RAB5IF isoform 5 (UniProt Q9BUV8): 0.01, -0.096, 0.019, -0.085 and 0.364.
For RPS6KA1 (UniProt Q15418), in that order: -0.073, -0.064, -0.045, 0.015 and -0.047.
Regarding RPN2 (UniProt P04844), the log2 fold change in assay [1] is -0.001; in assay [2], -0.01; in assay [3] it was 0.01; in assay [4], -0.008; in assay [5] it was -0.009.
For RAI14 isoform 2 (UniProt Q9P0K7), in that order: 0.002, -0.052, -0.02, -0.041 and -0.033.
The matching figures for SCO1 (UniProt O75880): -0.021, 0.017, 0, 0.136 and -0.027.
For QTRT2 isoform 4 (UniProt Q9H974), in that order: -0.004, 0.014, -0.03, -0.019 and -0.157.
For RTTN (UniProt Q86VV8), the log2 fold change in assay [1] is 0.089; in assay [2] it was -0.033; in assay [3], -0.289; in assay [4] it was 0.046; in assay [5], 0.024.
Take SAP30 (UniProt O75446): the log2 fold change in assay [1] is 0.029; in assay [2] it was -0.029; in assay [3], 0.009; in assay [4], 0.014; in assay [5], -0.026.
The matching figures for RCOR3 isoform 3 (UniProt Q9P2K3): -0.026, 0.009, 0.046, 0.011 and 0.394 (active).
On to ROCK1 (UniProt Q13464), for which the log2 fold change in assay [1] is 0.019; in assay [2], 0.027; in assay [3], 0.023; in assay [4] it was -0.016; in assay [5], -0.008.
The matching figures for RAB1B (UniProt Q9H0U4): -0.015, 0.021, 0.056, 0.013 and -0.17.
The matching figures for RAB27A (UniProt P51159): 0.052, 0.028, -0.007, -0.013 and 0.181.
As to RECQL4 (UniProt O94761), the log2 fold change in assay [1] is 0.002; in assay [2], -0.012; in assay [3], 0.073; in assay [4], -0.011; in assay [5] it was 0.154.
Turning to RBBP7 isoform 2 (UniProt Q16576), the log2 fold change in assay [1] is -0.012; in assay [2], -0.009; in assay [3], -0.03; in assay [4], -0.01; in assay [5], -0.033.
With RNASEH2B (UniProt Q5TBB1), the log2 fold change is 0.056 in assay [1]; -0.008 in assay [2]; -0.032 in assay [3]; 0.038 in assay [4]; 0.049 in assay [5].
Consider SAR1B (UniProt Q9Y6B6), for which the log2 fold change in assay [1] was -0.006; in assay [2] it was -0.007; in assay [3] it was -0.01; in assay [4], -0.068; in assay [5], 0.052.
